# According to PubChem BioAssay AID2314 (National Center for Advancing Translational Sciences (NCATS), 2010):
# Hit rate of the full screen: of about 300,000 compounds, about 37,000 (12%) were called active. This is one part of a sample in which actives are shown more often than they occur. A number with no mark means an inactive call. Rule as the data show it: active = max response mostly above about 13% (no sharp cut-off); inactive = mostly below about 14%.
# Test: Cycloheximide Counterscreen for Small Molecule Inhibitors of Shiga Toxin; also: read at 38.3 µM for the half of the compounds with a filed dose; 0% is about no effect
# Conditions: cell reporter, cycloheximide protein synthesis inhibition counterscreen; hits give high values
row,SMILES,max response
1,O=C(Cc1ccc(S(=O)(=O)N2CCCC2)s1)NC1CCCCCC1,0.894%
2,Cc1cc(C)cc(NS(=O)(=O)Cc2ccccc2)c1,2.71%
3,CCn1cc(C(=O)NCCC(=O)NCCO)c(=O)c2cc3c(cc21)OCO3,-3.2%
4,NS(=O)(=O)c1cccc(NC(=O)CC23CC4CC(CC(Br)(C4)C2)C3)c1,-0.826%
5,CCCc1cc(=O)[nH]c(SCC(=O)N2C(C)CCCC2C)n1 (stereo unspecified),-2.36%
6,CCOc1ccccc1N1CCN(C(=O)c2ccc3[nH]c(C)c(C)c3c2)CC1,-2.02%
7,CSc1cccc(NC(=O)C2CCCN2S(=O)(=O)c2ccc3c(c2)CCC(=O)N3)c1 (stereo unspecified),25.7% (active)
8,COc1ccccc1OCCNC(=O)c1cc([N+](=O)[O-])cc([N+](=O)[O-])c1,6.58%
9,CCOC(=O)C1(CCOc2ccccc2)CCN(Cc2ccc(C#CCCO)cc2)CC1,-3.24%
10,Oc1ccccc1CNc1ncc(Br)cc1Br,19.8% (active)
11,C/C(CC1CC(C)(C)OC1=O)=N/Nc1nc(-c2ccccc2)cs1 (stereo unspecified),24.7% (active)
12,O=C(Nc1ccc(Cl)cc1)c1ccsn1,50.1% (active)
13,Cc1nn2c3ccccc3nc2n(C)c1=O,-2.2%
14,O=S(=O)(NC1CCCC1)c1ccc(-n2cnnn2)cc1,-3.31%
15,COC(=O)CC(=O)N1CCN(c2ccc(Cl)c(Cl)c2)CC1,0.736%
16,O=C1CC(Sc2ncn[nH]2)C(=O)N1c1ccccc1 (stereo unspecified),-3.41%
17,Cc1ccc(Nc2ccccc2N)cc1,33.2% (active)
18,Cc1ccccc1OC/C(O)=C(\C#N)c1nc2ccccc2[nH]1,0.892%
19,O=C(CN(c1ccccc1)S(=O)(=O)c1ccc(Cl)cc1)Nc1ccccc1C(=O)N1CCCC1,-1.5%
20,O=C(CSc1ncn[nH]1)Nc1nsc(-c2ccccc2)n1,15.2%
21,COc1cccc(CNC(=O)CCCC(=O)Nc2cccc([N+](=O)[O-])c2)c1,-3.22%
22,N#Cc1ccc(C2N=C(c3ccccc3)NO2)cc1 (stereo unspecified),50.7% (active)

row,SMILES,max response
1,O=C(CCc1nnc2ccc(NCc3ccco3)nn12)Nc1cc(F)ccc1F,-2.19%
2,O=C(Cc1ccsc1)N1CCN(S(=O)(=O)c2cc(C(F)(F)F)cc(C(F)(F)F)c2)CC1,-2.13%
3,COc1ccc(CCNS(=O)(=O)c2cccc3cccnc23)cc1OC,-1.86%
4,COCCNC(=O)/C(C#N)=C/c1nc(N(C)C)n(-c2ccc(F)cc2)c1Cl,6.45%
5,COC(=O)c1ccc(COc2cc([N+](=O)[O-])cc3cccnc23)cc1,0.536%
6,CCCSc1nsc(N)n1,22.8% (active)
7,CN(C)c1ccc(-n2cccc2/C=C2/SC(=Nc3ccc(F)cc3)NC2=O)cc1,1.13%
8,COc1ccc(N2C(=O)C(CC(=O)Nc3ccccc3)N(Cc3ccc(OC)c(OC)c3)C2=O)cc1 (stereo unspecified),14.6%
9,Cc1nc(SCC(=O)c2ccccc2)c([N+](=O)[O-])[nH]1,-1.4%
10,COCC(=O)N1CCCC(C(=O)c2ccc(C(F)(F)F)cc2)C1 (stereo unspecified),2.21%
11,O=C(Nc1cccnc1)c1ccc(Cl)c([N+](=O)[O-])c1,11.1%
12,CCC(=O)Nc1ccc(-c2ccc(N3CCCCC3)nn2)cc1,42.9% (active)
13,CCCn1nnnc1NC(=O)COc1ccc(Cl)cc1C,14.6%
14,CCOc1ccccc1NS(=O)(=O)c1cc2c3c(c1)C(C)C(=O)N3CCC2 (stereo unspecified),-3.18%
15,Cc1ccccc1-n1c(SCC(=O)Nc2cccc3ccccc23)nc(O)cc1=O,-2.55%
16,COc1ccc(CCNC(=O)C2CCCN2C(=O)Nc2ccccc2)cc1OC (stereo unspecified),-1.21%
17,O=C(Nc1ccc(-c2nnc(-c3ccccc3)o2)cc1)C1CCCO1 (stereo unspecified),39.1% (active)
18,O=C(NCC1CCN(Cc2ccccc2Cl)CC1)Nc1cccc(Cl)c1,9.67%
19,COc1ccc(CNC(=O)CN(c2ccc(OC)c(Cl)c2)S(=O)(=O)c2ccc(C)cc2)cc1,6.81%
20,COc1ccc(C(=O)NNC(=S)NC(=O)c2ccccc2)cc1,8.67%
21,COC(=O)c1ccc(NC(=O)CSc2nnc(-c3ccncc3)n2C)cc1,0.526%
22,Cn1c(C(=O)N2CCCC(C(=O)NCc3ccccc3)C2)cc2sccc21 (stereo unspecified),3.91%

row,SMILES,max response
1,CCOc1ccc(OCc2ccc(C(=O)N(C)c3ccccc3)o2)cc1,2.57%
2,Cc1nc(C(=O)Nc2ccc(Cl)cc2)sc1C1(C)CC(c2ccccc2)=NO1 (stereo unspecified),9.03%
3,Cc1cc(C)c(S(=O)(=O)N2CCOCC2)cc1C,1.22%
4,COc1ccc(C)cc1N(CC(=O)NC(C)c1ccccc1)S(C)(=O)=O (stereo unspecified),5.61%
5,CN1CCN(/N=C/c2ccc(C#N)cc2)CC1,24.2% (active)
6,COc1ccc(C(=O)Nc2ccnn2C2CCN(Cc3ccncc3)CC2)cc1,7.85%
7,Cc1cccc(NC(=S)Nc2ccc(Br)cc2)c1,18.4%
8,COc1ccc(CN(C)C(=O)Cc2ccsc2)c(OC)c1OC,-2.85%
9,c1ccc(C(c2ccccc2)N2CCN(Cc3nnnn3C3CCCCC3)CC2)cc1,-1.95%
10,COc1cc([N+](=O)[O-])cc([N+](=O)[O-])c1NC(=O)N1CCOCC1,-3.17%
11,O=C(CN1CCN(C(=O)C2CCCO2)CC1)Nc1c(Cl)cccc1Cl (stereo unspecified),-1.69%
12,COc1cc(S(=O)(=O)N2CCN=C2c2ccccc2)ccc1Cl,3.04%
13,O=C(Cc1cccc2ccccc12)NNC(=O)Nc1ccc(Cl)cc1,28.4% (active)
14,Cn1cnc2c1c(=O)n(Cc1ccccc1C#N)c(=O)n2C,7.66%
15,O=C(Nc1nc(-c2ccc3c(c2)OCO3)cs1)c1ccncc1,21% (active)
16,CC(C)c1ccc(S(=O)(=O)NC2CCCC2)cc1,-3.21%
17,CCC(=O)Nc1sc(C(=O)Nc2ccccc2)c(C)c1C(=O)OC,6.77%
18,O=C(Nc1ccccc1)c1cc2ccccc2[nH]1,42.1% (active)
19,CCC(C)[C@H](NC(=O)N1c2ccccc2NC(=O)[C@@H]1C(C)C)C(=O)N[C@@H](Cc1ccccc1)C(=O)O (stereo partly specified),1.02%
20,COC(=O)C1=C(N)Oc2cc(C)[nH]c(=O)c2C1c1ccc(Cl)cc1 (stereo unspecified),0.893%
21,CN(C)c1ccc(C=C2C(=O)OC3(CCCC3)OC2=O)cc1,0.693%
22,C#CCOCCOCCOCCNc1nc(N2CCN(C(=O)[C@H](CCC(=O)O)n3cc(C(N)CO)nn3)CC2)nc(N2CCN(C(=O)[C@H](CCCCN)n3cc(C(N)[C@H](C)CC)nn3)CC2)n1 (stereo partly specified),-1.6%
